Here are results for 28 compounds from PubChem BioAssay (EPA / NIEHS).

Broadly, the AC50 is the concentration at which the activity in the assay is half-maximal.

Calls of active or inactive are those of the source. How the source made its calls: active means hit-call score of the fitted dose curve at least 0.9, where 1 is the maximum; inactive means score below 0.9.

For assay [1], the target named is Nuclear respiratory factor 1 (Homo sapiens) (UniProt Q16656). In words: ATG_NRF1_CIS: Attagene CIS-FACTORIAL HepG2 Assay for human Nuclear Respiratory Factor 1 (NRF1) Orphan Gene (AID 2282987). Particulars: HepG2 NRF1 cis-element reporter, Attagene multiplex; actives raise or lower the signal. The gist of the method:
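HepG2 cells transiently transfected with multiple cis-regulated reporter units, exposed 24 h. Reporter mRNAs measured by RT-PCR, fluorescent labelling, HpaI digestion and capillary electrophoresis; bidirectional fitting against DMSO.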

Assay [2] is described as follows: ATG_NFI_CIS: Attagene CIS-FACTORIAL HepG2 Assay for human Nuclear Factor I (NFI) (AID 2282989). To be noted: HepG2 cis-regulatory reporter, NFI response element transcription; actives raise or lower the signal. The gist of the method: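 Read-out: reporter mRNA via RT-PCR plus capillary electrophoresis with fluorescence detection. Transiently transfected HepG2 (endogenous TF activity on cis promoters), 24 h compound exposure; gain or loss of signal fitted against DMSO.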

Assay [3] has as its target Myc proto-oncogene protein (Homo sapiens) (UniProt P01106). In words: ATG_Myc_CIS: Attagene CIS-FACTORIAL HepG2 Assay for human Myelocytomatosis (Myc) Proto-Oncogene Transcription Factor (AID 2282990). Particulars: HepG2, Attagene cis-reporter transcription factor activity; actives raise or lower the signal. The gist of the method:
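Read-out: fluorescent reporter mRNA fragments resolved by capillary electrophoresis after RT-PCR. Human HepG2 liver cells carried transfected cis-element reporter units and were dosed for 24 h. Gain or loss of signal fitted relative to DMSO baseline.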

Assay [4] in a line: ATG_NF_kB_CIS: Attagene CIS-FACTORIAL HepG2 Assay for human Nuclear Factor Kappa B (NF-kB) (AID 2282991). Particulars: HepG2 Attagene cis-factorial NF-kB reporter mRNA; actives raise or lower the signal. The gist of the method: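 HepG2 cells transfected with cis-promoter-driven reporter units, so endogenous transcription factor activity is measured. Reporter mRNA quantified 24 h after dosing by RT-PCR and capillary electrophoresis, with bidirectional fitting against DMSO.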

A short description of assay [5]: ATG_NRF2_ARE_CIS: Attagene CIS-FACTORIAL HepG2 Assay for human Nuclear Factor Erythroid 2 Related Factor 2 (NFR2) response to Antioxidant Response Elements (ARE) (AID 2282992).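 On AC50: reporter mRNA level measured by RT-PCR and capillary electrophoresis fluorescence.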 Particulars: HepG2 Attagene ARE/NRF2 reporter, transcription factor activity; actives raise or lower the signal. The gist of the method: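 Fluorescence intensity of reporter-specific cDNA fragments, separated by capillary electrophoresis, reflects mRNA induction in transfected HepG2 cells at 24 h. Activity is fitted bidirectionally, DMSO serving as baseline.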

A short description of assay [6]: ATG_Oct_MLP_CIS: Attagene CIS-FACTORIAL HepG2 Assay for human Octamer-Binding Transcription Factor (Oct) (AID 2282993). To be noted: HepG2 Attagene cis-factorial Oct reporter, mRNA; actives raise or lower the signal. The gist of the method:
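Read-out: reporter mRNA via RT-PCR plus capillary electrophoresis of 6-FAM-labelled fragments. Transiently transfected HepG2, 24 h exposure, endogenous TF activity on cis elements. Gain or loss of signal fitted relative to DMSO.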

For assay [7], the target named is Cellular tumor antigen p53 (Homo sapiens) (UniProt P04637). In words: ATG_p53_CIS: Attagene CIS-FACTORIAL HepG2 Assay for human p53 Transcription Factor (AID 2282994). To be noted: HepG2 p53 cis-element reporter, Attagene mRNA; actives raise or lower the signal. The gist of the method: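 Transiently transfected HepG2 (multiple cis reporter transcription units); exposure 24 h; reporter RNA via RT-PCR, 6-FAM extension, 2 h HpaI digest at 37 C, CE detection; DMSO baseline.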
Cellular tumor antigen p53 (Homo sapiens), sequence (P04637 whole entry, looked up): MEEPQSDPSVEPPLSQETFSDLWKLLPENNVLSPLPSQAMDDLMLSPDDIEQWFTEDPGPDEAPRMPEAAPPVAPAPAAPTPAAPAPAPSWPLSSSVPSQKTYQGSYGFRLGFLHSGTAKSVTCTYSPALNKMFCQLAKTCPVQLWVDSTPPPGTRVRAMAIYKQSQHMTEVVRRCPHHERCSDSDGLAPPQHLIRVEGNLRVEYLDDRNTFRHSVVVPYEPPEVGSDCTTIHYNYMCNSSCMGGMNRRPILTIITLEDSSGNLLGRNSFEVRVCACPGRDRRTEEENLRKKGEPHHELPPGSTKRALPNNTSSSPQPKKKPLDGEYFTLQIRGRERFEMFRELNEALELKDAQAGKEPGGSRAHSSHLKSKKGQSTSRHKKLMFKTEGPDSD

A short description of assay [8]: BSK_3C_TissueFactor: BioMAP Diversity Plus: 3C Assay for Tissue Factor Biomarker Activity (AID 2282997). Particulars: BioMAP 3C HUVEC, tissue factor biomarker readout; actives raise or lower the signal. A digest of the protocol:
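In this endothelial system, HUVEC are treated for 24 h and Tissue Factor is assessed by ELISA, normalised to DMSO.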

Assay [9] can be described thus: BSK_3C_uPAR: BioMAP Diversity Plus: 3C Assay for Urokinase-type plasminogen activator receptor (uPAR) Biomarker Activity (AID 2282998). Particulars: BioMAP 3C HUVEC, uPAR biomarker ELISA; actives raise or lower the signal. The gist of the method:
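HUVEC primary cells; 24 h post-dose; uPAR by ELISA; gain or loss of signal fitted bidirectionally vs DMSO baseline.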
In general terms: ELISA stands for enzyme-linked immunosorbent assay.

A short description of assay [10]: BSK_3C_VCAM1: BioMAP Diversity Plus: 3C Assay for Vascular cell adhesion molecule 1 (VCAM1) Biomarker Activity (AID 2282999). To be noted: BioMAP 3C HUVEC, VCAM1 ELISA, cytokine-stimulated; actives raise or lower the signal. A digest of the protocol: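 HUVEC primary cells, 24 h compound exposure; VCAM-1 by ELISA; gain/loss of signal fitted bidirectionally vs DMSO baseline.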

Nuclear respiratory factor 1 (Homo sapiens), sequence (Q16656 whole entry, looked up): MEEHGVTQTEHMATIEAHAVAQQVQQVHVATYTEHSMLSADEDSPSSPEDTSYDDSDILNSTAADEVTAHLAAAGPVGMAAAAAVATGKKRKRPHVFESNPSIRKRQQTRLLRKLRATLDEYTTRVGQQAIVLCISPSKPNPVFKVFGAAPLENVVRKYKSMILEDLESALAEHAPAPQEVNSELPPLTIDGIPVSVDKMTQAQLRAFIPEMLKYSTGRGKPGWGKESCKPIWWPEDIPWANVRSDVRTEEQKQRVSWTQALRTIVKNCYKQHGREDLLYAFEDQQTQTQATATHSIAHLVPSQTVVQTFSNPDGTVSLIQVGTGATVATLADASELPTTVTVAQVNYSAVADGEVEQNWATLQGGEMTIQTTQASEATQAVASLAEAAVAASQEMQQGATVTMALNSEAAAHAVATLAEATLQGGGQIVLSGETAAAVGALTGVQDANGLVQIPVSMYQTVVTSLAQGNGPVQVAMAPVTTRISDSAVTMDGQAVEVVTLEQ
Myc proto-oncogene protein (Homo sapiens), sequence (P01106 whole entry, looked up, the tested form may be a part): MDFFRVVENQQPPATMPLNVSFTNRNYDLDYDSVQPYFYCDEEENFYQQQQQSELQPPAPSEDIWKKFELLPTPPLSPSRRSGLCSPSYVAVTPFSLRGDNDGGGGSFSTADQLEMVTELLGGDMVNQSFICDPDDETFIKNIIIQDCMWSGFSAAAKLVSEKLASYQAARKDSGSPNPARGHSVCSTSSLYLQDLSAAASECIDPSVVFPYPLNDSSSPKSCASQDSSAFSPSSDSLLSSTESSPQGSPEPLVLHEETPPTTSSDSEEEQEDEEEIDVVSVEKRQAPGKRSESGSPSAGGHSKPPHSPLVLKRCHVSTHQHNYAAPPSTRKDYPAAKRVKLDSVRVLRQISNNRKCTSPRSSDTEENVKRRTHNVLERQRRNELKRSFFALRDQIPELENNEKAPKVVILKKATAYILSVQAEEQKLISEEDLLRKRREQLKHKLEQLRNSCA

`Fc1ccc(Br)cc1`: the compound was classed as inactive in [1], in assay [2], in [3], in [4], in [5] and in assay [6]. Besides, the result in [7], in [8], in assay [9] and in assay [10] was inactive.
Take `Nc1ccc(C(=O)O)cc1`: the compound was classed as inactive in assay [1], in assay [2], in assay [3], in assay [4], in [5] and in assay [6]. The call in assay [7], in [8], in assay [9] and in [10] was inactive.
Take `c1ccc(-c2nc3ccccc3[nH]2)cc1`: the call in assay [1], in [2], in [4], in assay [5], in assay [6] and in assay [7] was inactive. For the same compound, in assay [3], the AC50 was 26.1 µM (active).
For the compound `CC(C)c1cccc(C(C)C)c1N`, the result in assay [1], in assay [2], in assay [3], in assay [4], in assay [5] and in [6] was inactive. For the same compound, the result in [7], in [8], in [9] and in [10] was inactive.
For `CC1=CP(=O)(c2ccccc2)CC1` (centres undefined), the result in assay [1], in assay [2], in [3], in [4], in assay [5] and in [6] was inactive. The call in assay [7] was inactive.
Turning to `CCc1cccc(C)c1N(C(=O)CS(=O)(=O)O)C(C)COC` (centres undefined), the call in assay [1], in assay [2], in assay [3], in [4], in assay [5] and in [6] was inactive. For the same compound, the outcome in assay [7], in assay [8], in [9] and in [10] was inactive.
On to `C=CC(C)(O)CC/C=C(\C)CC` (centres undefined), for which the call in assay [1], in assay [2], in assay [3], in assay [4], in assay [5] and in [6] was inactive. In addition, the compound was called inactive in assay [7].
With `CCCCCCCCCCCCCCCCCCOS(=O)(=O)O`, the AC50 in [1] was 49.5 µM (active); in [2], 33.4 µM (active); in [4], 58.1 µM (active); in assay [5], 13.7 µM (active); in [7], 18.4 µM (active). Moreover, the outcome in assay [3] and in assay [6] was inactive.
Regarding `Oc1c(Cl)cc(Cl)c(Cl)c1Cl`, the result in assay [1], in assay [2], in assay [3], in [4] and in assay [7] was inactive. For the same compound, the AC50 was 27.1 µM (active) in assay [5]; 100 µM (active) in assay [6]; 23.8 µM (active) in assay [8]; 20 µM (active) in [9]; 20 µM (active) in assay [10].
`C=C(C)C(=O)OCC(O)COc1ccc(C(C)(C)c2ccc(OCC(O)COC(=O)C(=C)C)cc2)cc1` (centres undefined): the figures for the AC50 in [1], in assay [5] and in assay [6] were 130 µM (active), 26.5 µM (active) and 17.8 µM (active), respectively. Moreover, the result in assay [2], in assay [3], in assay [4] and in assay [7] was inactive.
For `CCCC(CC)c1ccccc1` (centres undefined), the AC50 in assay [1] is 158 µM (active); in [2], 181 µM (active); in assay [5], 165 µM (active). Moreover, the outcome in assay [3], in [4], in [6] and in assay [7] was inactive.
On to `CC(C)c1ccc(O)c(C(C)C)c1`, for which the result in assay [1], in [2], in [3], in assay [4], in assay [6] and in assay [7] was inactive. For the same compound, in [5], the concentration at half-maximal activity (AC50) is 24.6 µM (active).
Turning to `[Cl][Eu]([Cl])[Cl]`, the call in [1], in assay [2], in assay [3], in [4], in assay [5] and in assay [6] was inactive. Besides, the call in assay [7] was inactive.
For `CN1CCN(C)CC1`, the call in [1], in assay [2], in assay [3], in assay [4], in assay [5] and in assay [6] was inactive. Further, the outcome in assay [7] was inactive.
Take `CC(=O)c1ccc(S(=O)(=O)NC(=O)NC2CCCCC2)cc1`: the result in assay [1], in [2], in [3], in assay [4], in assay [5] and in assay [6] was inactive. Besides, in assay [7], the result was inactive.
Take `CC(=O)OC1CCCCC1C(C)(C)C` (centres undefined): the call in assay [1], in assay [2], in assay [3], in assay [4], in [5] and in [6] was inactive. For the same compound, the call in assay [7] was inactive.
As to `Nc1ccc(C(=O)OCCCOC(=O)c2ccc(N)cc2)cc1`, the outcome in assay [1], in [2], in assay [3], in assay [4], in [5] and in assay [6] was inactive. For the same compound, the compound was called inactive in assay [7].
For `CCOB(OCC)OCC`, the call in assay [1], in assay [2], in [3], in assay [4], in [5] and in assay [6] was inactive. Moreover, the call in [7] was inactive.
With `O=C(O)c1ccc2c(c1)C(=O)OC2=O`, the outcome in assay [1], in [2], in assay [3], in assay [4], in assay [5] and in [6] was inactive. Besides, the call in assay [7] was inactive.
For the compound `CCc1cccc(C)c1N`, the compound was classed as inactive in assay [1], in assay [2], in assay [3], in assay [4], in assay [5] and in assay [7].
Take `CCCCCCCO`: the call in [1], in assay [2], in assay [3], in [4], in assay [5] and in assay [8] was inactive. In addition, the outcome in assay [9] and in assay [10] was inactive.
As to `CC(C)(c1ccccc1)c1ccc(Nc2ccc(C(C)(C)c3ccccc3)cc2)cc1`, the call in assay [1], in assay [2], in assay [3], in [4], in assay [5] and in assay [7] was inactive.
Consider `CCCCCC1=CCCC1=O`, for which the result in [1], in assay [2], in assay [3], in assay [4], in [8] and in [9] was inactive. Besides, the result in assay [10] was inactive. The AC50 in [5] is 55.8 µM (active).
As to `CCCC/C=C/C=C\C=O`, the compound was classed as inactive in assay [1], in assay [2] and in assay [3]. Also, the AC50 in [4] is 63.8 µM (active); in assay [5], 41.3 µM (active); in [7] it was 165 µM (active).
With `CC(C)c1ccc2ncccc2c1`, the compound was classed as inactive in assay [1], in assay [2], in assay [3], in [4] and in assay [6].
Consider `CC(C)CCCCCOC(=O)CS`, for which the call in assay [1], in [2], in assay [3], in [4], in assay [7] and in [8] was inactive. Moreover, the result in assay [9] and in assay [10] was inactive. The AC50 in assay [5] is 19.5 µM (active).
In the case of `Nc1nc(N)nc(-c2ccccc2)n1`, the outcome in assay [1], in assay [2], in [3], in assay [4], in assay [5] and in assay [6] was inactive. Moreover, the result in assay [8], in assay [9] and in assay [10] was inactive.
`COC(OC)(C(=O)c1ccccc1)c1ccccc1`: the result in assay [1], in assay [2], in assay [3], in assay [4], in [5] and in [6] was inactive. Also, the outcome in assay [8], in assay [9] and in assay [10] was inactive.
